Screens from PubChem BioAssay.
D1 mod: allosterically modulates the human D1 dopamine receptor; P21728; HEK293 D1, CRE-luciferase, dopamine EC30 potentiation; actives deviate in either direction; B-score at 10 µM; 58,000 tested, 5.9% active; AID 641;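 active = luminescence count or its row- and column-corrected plate score outside the 99.7% band of the plate's sample wells, on either side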
ROCK2 blocker: inhibitors of human Rho kinase 2. O75116. purified ROCK2, Kinase-Glo ATP depletion luminescence. 60,000 tested, 0.35% active. inhibition, % at 6 µM;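 active = inhibition above the screen-wide mean inhibition plus 3 SD, cut at about 18% in these data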;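 also: plate controls were DMSO wells for no effect and Y-27632 control wells after no-enzyme background subtraction for full effect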
PKA kinase inh: PKA (human) kinase inhibition. PKA Kemptide phosphorylation, Kinase-Glo ATP luminescence. 65,000 tested, 0.1% active. inhibition, % at 6 µM. P17612;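 active = inhibition above the screen-wide mean inhibition plus 3 SD, cut at about 21% in these data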
hDAT+cocaine: human DAT dopamine uptake with cocaine, either direction. LLC-PK1 hDAT cells, [14C]-dopamine uptake with cocaine IC80; actives deviate in either direction. B-score at 10 µM. 110,000 tested, 1.3% active. AID 449768;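 active = Z score or B-score, a plate-position-corrected score, falls beyond the plate's 99.7% confidence bounds, in either direction; inactive = both scores lie inside the 99.7% bounds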;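 also: scored against the spread of the other compound wells on the same plate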
Target sequence (Q01959 whole entry, looked up): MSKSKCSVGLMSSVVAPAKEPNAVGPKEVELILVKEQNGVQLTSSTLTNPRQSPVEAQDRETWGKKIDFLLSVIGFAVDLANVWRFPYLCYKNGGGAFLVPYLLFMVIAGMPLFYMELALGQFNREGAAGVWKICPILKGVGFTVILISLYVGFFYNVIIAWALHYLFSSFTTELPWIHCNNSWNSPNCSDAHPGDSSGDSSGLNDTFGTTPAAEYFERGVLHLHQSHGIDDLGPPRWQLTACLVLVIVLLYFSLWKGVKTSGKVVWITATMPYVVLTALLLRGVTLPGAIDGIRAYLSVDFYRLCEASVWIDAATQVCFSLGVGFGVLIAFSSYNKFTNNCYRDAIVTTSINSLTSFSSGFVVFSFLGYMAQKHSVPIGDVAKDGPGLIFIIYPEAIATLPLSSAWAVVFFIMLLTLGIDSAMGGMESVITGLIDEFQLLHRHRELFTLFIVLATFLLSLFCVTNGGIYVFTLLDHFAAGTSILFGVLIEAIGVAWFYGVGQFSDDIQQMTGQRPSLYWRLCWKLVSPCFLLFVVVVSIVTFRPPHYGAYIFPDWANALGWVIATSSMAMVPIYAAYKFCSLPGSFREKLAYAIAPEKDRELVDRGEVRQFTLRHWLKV
Starred values were filed as active, the others as inactive; . = no result shown. The sample as a whole holds a higher share of hits than the screen did.

SMILES | D1 mod | ROCK2 blocker | PKA kinase inh | hDAT+cocaine
CCCCN1C(=O)c2ccc(C(=O)Nc3c(N)n(CCCC)c(=O)n(C)c3=O)cc2C1=O | -0.42 | . | -1 | -0.61
Cc1c(NC(=O)COC(=O)C(c2ccc(Cl)cc2)C(C)C)c(=O)n(-c2ccccc2)n1C (stereo not given) | . | . | . | -7.9*
Cn1cc(Br)c(C(=O)N2CCN(c3cccc(Cl)c3)CC2)n1 | . | . | . | -0.42
C=CCNC(=O)c1onc(CSc2ccccc2CC)c1C(=O)O | . | . | . | -0.098
COc1ccccc1N1CCN(CC(O)COc2c(OC)cccc2OC)CC1 (stereo not given) | -4.6* | 9 | 10 | -1.3
CCCC(CCC)C(=O)Nc1cccc(C(=O)O)c1 | . | . | . | 2.2
COc1cccc(/C=N/NC(=O)CO/N=C(\C)c2cccs2)c1OC | . | . | . | 3.2*
COc1ccc(CCn2c(N)c(C#N)c3nc4ccccc4nc32)cc1OC | -0.66 | 4 | 6 | 0.38
Cc1cccc(NC(=O)c2cc(-c3ccco3)nc3ccccc23)n1 | -3.7* | 0 | 1 | -0.54
CCn1c(=S)sc2nc(C)sc21 | 13* | 6 | 10 | 0.38
CN1C(=O)Cc2cc(S(=O)(=O)N3CCOCC3)ccc21 | -0.1 | 2 | 3 | -8.7*
c1nc(NC2CCCCC2)c2[nH]cnc2n1 | . | 34* | 39* | 0.41
CCN1CCN(c2cc(C)c3cc(NC(=O)c4ccc(OC)c(OC)c4)ccc3n2)CC1 | . | . | . | 2.6*
CC1CCCC(C)N1C(=O)COC(=O)c1ccc(O)cc1 (stereo not given) | . | . | . | 0.94
N#CC1=C2C=CC=CN2CC1=O | 0.09 | . | 6 | 0.031
Cc1ccc(-c2nc3cc(NC(=O)C(C)C)ccc3o2)cc1C | -3* | 5 | 7 | -0.45
CC(C)N1CC(O)=C(c2nc3ccccc3c(=O)[nH]2)C1=N | . | . | . | 1.3*
CSc1nsc(SC)c1NC(=O)OCC1CCCO1 (stereo not given) | . | 3 | 4 | -0.18
Cc1ccccc1OCc1nnc(SCC(=O)N2CCc3ccccc32)n1C | . | . | . | -8.6*
CCc1ccc(OCc2nc(-c3ccccn3)no2)c(Br)c1 | -5* | 4 | 0 | -0.92
COc1ccc(Cc2nnc3c4cnn(C)c4ncn23)cc1 | 0.54 | 7 | 3 | -7.4*
CCCc1nc(NCC2CCCO2)c2nnn(Cc3ccccc3)c2n1 (stereo not given) | . | . | . | -1
Cc1cc(C)n(C(=O)c2ccc(C)c(S(=O)(=O)N3CCCC3)c2)n1 | -0.015 | 3 | -4 | 0.9
CN(C)c1ccc(Nc2nc(-c3cccnc3)cs2)cc1 | -2.8* | 2 | -8 | -0.27
COc1ccc(-c2nnc(SCC(=O)N3CCc4ccccc4C3)o2)cc1 | 2.2 | 9 | 2 | 3.2*
SMILES | D1 mod | ROCK2 blocker | PKA kinase inh | hDAT+cocaine
CCOC(=O)C1CCN(c2c(NCCN3CCN(c4ccccc4)CC3)c(=O)c2=O)CC1 | -1.3 | 4 | 5 | -0.45
C#Cc1ccc([C@H]2C=C(C(=O)NC3CC3)O[C@@H](OCC)[C@@H]2CCCO)cc1 | . | . | . | -0.031
CCn1cc(C(=O)O)c(=O)c2cc(F)c(N3CCN(C)CC3)cc21 | . | . | . | -0.2
CN(C(=O)c1cccc(N2C(=O)C3CC=CCC3C2=O)c1)C1CCCCC1 (stereo not given) | -0.07 | 21* | 9 | 0.58
Cc1ccc(OCc2nc(-c3ccccn3)no2)c(Br)c1 | -5.7* | 2 | 8 | 1.4
C/C(Cl)=C\Cn1c(NCCc2ccccc2)nc2c1c(=O)n(C)c(=O)n2C | -3.1* | 3 | 6 | -1.1
COc1ccc(OC)c(NC(=S)N2CCN(c3ccccn3)CC2)c1 | . | . | . | -8.8*
Cc1cc(C)cc(OCC(=O)NCC2CCCO2)c1 (stereo not given) | -4.8* | . | . | 0.33
CCCCCC(=O)Nc1ccc(N2CCN(CC)CC2)c(Cl)c1 | -4.6* | 0 | 3 | 0.064
Cc1cccc(C)c1OCC(O)Cn1c2ccccc2c2ccccc21 (stereo not given) | . | . | . | -0.061
COc1ccc(COC[C@H](C)[C@H](O)[C@@H](C)[C@H]2OC(=O)[C@@H]2C)cc1 | . | . | . | 0.14
Cc1ccc(C(=O)O)cc1S(=O)(=O)N1CCSCC1 | -0.38 | 0 | 9 | -9.1*
N#Cc1c(-c2ccccc2)nc(N2CCOCC2)[nH]c1=O | 0.47 | 5 | 7 | 0.71
CN(C)c1ncnc2c1ncn2C1OC(CO)C(O)C1O (stereo not given) | . | . | . | 0.79
C=CCC(COCc1ccccc1)NS(=O)(=O)c1ccccc1Br (stereo not given) | . | . | . | 0.12
CC1=CC(C)(C)N2C(=O)C3(C(C#N)=C(N)Oc4cc(O)ccc43)c3c(C)c(C)cc1c32 (stereo not given) | . | . | . | 2.6*
CCOc1ccc(NC(=O)C(C)Oc2ccccc2C(=O)Nc2cccc(Cl)c2Cl)cc1 (stereo not given) | . | . | . | -0.14
N=c1n(CCN2CCOCC2)c2ccccc2n1CC(O)COc1ccccc1 (stereo not given) | -2.1 | 8 | 5 | 0.12
CCOC(=O)Cn1c2c(c(=N)c3c1CCC3)CCC2 | -1.8 | 3 | 17 | 0.2
Cc1nc2ccccc2n1CC(=O)NCc1ccccc1 | 0.063 | 8 | 12 | 0.074
O=C(NC1CC1)C1=C[C@@H](c2coc3ccccc3c2=O)C[C@@H](OCCCCO)O1 | . | . | . | -1.7
CN(C)c1ccc(C2=NOC(CN3C(=O)c4ccccc4S3(=O)=O)C2)cc1 (stereo not given) | -5.7* | -8 | -7 | 0.51
O=c1ccc(=O)n2n1CC(O)C2 | 2.3 | 22* | 14 | -0.58
Cc1cc(S(=O)(=O)Nc2ccc(N(C)C)cc2)c(C)s1 | . | . | . | 0.064
CCn1c(=O)cc(SCC(=O)NCCCN2CCN(c3ccccc3F)CC2)c2ccccc21 | -3.5* | 0 | 5 | 0.28
SMILES | D1 mod | ROCK2 blocker | PKA kinase inh | hDAT+cocaine
CCC(=O)n1nc(-c2ccc(OC)cc2)nc1N | 0.95 | -2 | -2 | -9.5*
COc1ccc(-c2nnc(SCC(=O)/C(C#N)=C(\C)N)o2)cc1 | -3.2* | -10 | 1 | -0.47
COc1ccc(-c2cc3nc(C)cc(NCCO)n3n2)cc1 | . | -3 | -7 | -0.14
COc1ccc(N(C(=O)Cn2nnc3ccccc32)C(C(=O)NCc2ccco2)c2ccc(C)o2)cc1 (stereo not given) | -0.18 | 0 | 1 | 3.1*
CC(Nc1nc(-c2ccc(F)cc2)cs1)c1nc2cc(Cl)c(Cl)cc2n1CCCO (stereo not given) | . | . | . | -0.42
CCN(CC)C(=O)CSc1nc2sc(C)c(C)c2c(=O)[nH]1 | . | 4 | 4 | 3.5*
COc1ccc(N=Cc2c(O)[nH]c3ccccc23)cc1 | . | . | . | 0.49
Cc1ccc(Cn2c(Sc3nnc(C)s3)nc3c2c(=O)[nH]c(=O)n3C)cc1 | 2.9 | 2 | -4 | 2.3
COc1cc(C(CC(=O)N2CCCC2)c2c(OC)cc(OC)c3c(-c4ccccc4)cc(=O)oc23)cc(OC)c1OC (stereo not given) | . | . | . | 2.7*
Cc1noc(C)c1COC(=O)c1ccc(-c2nc3ccccc3s2)s1 | -1.2 | 2 | 8 | 0.48
COc1ccc(NC(=O)c2ccco2)cc1NC(=O)c1ccc(C)cc1 | -0.52 | 5 | 1 | -0.028
COC(=O)c1cccc2c1-c1ccccc1/C2=N/O | -0.27 | 20* | 18 | .
N#CCC1c2ccccc2CCN1C(=O)Nc1ccc(Cl)cc1 (stereo not given) | . | . | . | -3.2*
Clc1cc(Sc2ccc(Br)cc2)nnc1-c1ccccc1 | . | . | . | -0.42
